# SW480 rereplic – inducers of DNA re-replication in SW480 colon cancer cells; SW480 DNA re-replication, Hoechst DNA content imaging, 48 h; Potency, µM (highest dose often 46.1 µM), without a hit: at the top dose re-replication activation, most hits filed as activators; 340,000 tested, 1.8% active; AID 624297; further: potency means the concentration at half of the fitted maximal effect; % of control where 0% means no effect; nearly all actives have a fitted effect of over 55% in size
#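 Compounds, transferred as 23 nL by pin tool, were incubated with cells for 48 hr; DNA content per nucleus was then quantified by Hoechst staining and fluorescence plate imaging.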
# hERG WT inh – KCNH2 (human, wildtype) channel inhibition; Q12809; U2OS, BacMam KCNH2, thallium flux FluxOr; stronger effect = lower value; 340,000 tested, 0.37% active; activity change, % at 1.84 µM;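 active means maximum activity change below -70%; inconclusive means maximum activity change between -70% and -50%; inactive means maximum activity change above -50%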; further: on the % scale 0 is the no-effect control and ±100 the full control effect
#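 U2OS cells were transduced with wild-type KCNH2 virus (2.03 x 10^8 / mL) for 4 h at room temperature, then cultured overnight at 37 C. Thallium flux was read with FluxOr dye. Rate constants were normalized to DMSO controls.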
# KB-V1 cytotox – KB-V1 MDR subline cytotoxicity | KB-V1 MDR cells viability, CellTiter-Glo, 72 h | Potency, µM (doses to about 46.1 µM), hits mostly cytotoxic | 400,000 tested, 3.4% active | AID 1347076; further: potency means the concentration at half of the fitted maximal effect; on the % scale 0 is the no-effect control and ±100 the full control effect; nearly all actives have a fitted effect of over 60% in size
#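 Cells of the MDR subline KB-V1 are plated, dosed with compound at multiple concentrations, and incubated 72 h at 37 degrees C; CellTiter-Glo is then added and luminescence read after 10 min.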
# MCF10A rerep – inducers of DNA re-replication in MCF 10A breast cells; MCF 10A DNA re-replication, Hoechst nuclear intensity, 48 h; Potency, µM (highest dose often 46.1 µM), for inactives: at the top dose activity, positive = re-replication, usual class: activators; 350,000 tested, 2.9% active; AID 624296; further: potency means the concentration at half of the fitted maximal effect; % of control where 0% means no effect; nearly all actives have a fitted effect of over 50% in size
# KB-3-1 tox – kills parental KB-3-1 adenocarcinoma cells | KB-3-1 viability, CellTiter-Glo ATP luminescence, 72 h | Potency, µM (titrated, usually from 46.1 µM), usual class: cytotoxic | 400,000 tested, 1.4% active; further: potency means the concentration at half of the fitted maximal effect; on the % scale 0 is the no-effect control and ±100 the full control effect; nearly all actives have a fitted effect of over 60% in size
#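 Cytotoxicity measured as CellTiter-Glo luminescence after 72 h at 37 C. Compound titrations were pinned onto drug-naive KB-3-1 parental adenocarcinoma cells grown in DMEM with 10% FBS, and normalized data fitted to concentration-response curves.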
# KCNH2 3.1 inh – KCNH2 3.1 (human) potassium channel inhibition | U2OS KCNH2 3.1, thallium flux FluxOr; stronger effect = lower value | activity change, % (tested at about 1.8 µM) | 340,000 tested, 0.95% active;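 active means maximum activity change below -70%; inconclusive means maximum activity change from -70% to -50%; inactive means maximum activity change above -50%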;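 further: thallium influx rate constant from kinetic fluorescence after stimulation buffer; on the % scale 0 is the no-effect control and ±100 the full control effect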
#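 Channel expression came from 3.1 mutant virus (1.77 x 10^8 /mL) applied to suspended U2OS cells for 4 h. Flux was tracked with FluxOr dye plus Red40 quencher, and kinetic rate constants normalized to controls.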
# * hit, by the source's call; i = inactive; ? = inconclusive; · = not tested or not shown; [ ] = dose if it differs, or a comment. Rows were chosen to be rich in hits. Some 7.6% of all compounds tested hit in one or more screens of this group. Unless noted, the call rests on the fitted dose curve; in most records, active means well fitted curve in the direction sought with a large enough effect; inconclusive means small, poorly fitted or top-dose-only effect, or another doubt; inactive means no such curve, though single readings can be large; an effect the other way counts as inactive or inconclusive.
SMILES,SW480 rereplic,hERG WT inh,KB-V1 cytotox,MCF10A rerep,KB-3-1 tox,KCNH2 3.1 inh
O=C(Nc1ccc(Cl)cc1C(=O)NCC1CCCO1)c1ccco1 (stereo not given),-3%,10,8.2µM*,?,?,·
COC(=O)c1ccc(NC(=O)C2CCN(C(=O)Nc3ccccc3)CC2)cc1,-8%,-2,i,8%,i,7
COc1ccccc1NC(=O)Nc1cc(NC(=O)Nc2ccccc2OC)c(C)nc1C,?,10,i,?,i,12
O=C(CSc1nnc(-c2cccs2)o1)c1cccs1,?,10,i,3.7µM*,i,11
CC(=O)CN1Cc2ccccc2/C1=N\C(=O)Nc1ccccc1,-7%,0,i,4%,i,-78*
Cc1nc2ccccc2n1Cc1ccc(Cl)cc1,?,0,7.3µM*,?,?,-21
CC(C)CC(=O)N/C(N)=N/c1nc2ccccc2o1,-2%,2,i,-1%,?,-11
N#Cc1nc(/C=C/c2ccc(F)cc2)oc1N1CCN(c2ccccc2)CC1,·,·,i,·,i,·
CCCCc1c(-c2ccccc2F)ncn1CCc1ccccc1OC,·,·,15µM*,·,?,·
COc1ccc(C(=O)CC(Nc2ccc([N+](=O)[O-])cc2)c2ccc(Cl)cc2)cc1 (stereo not given),?,12,6.5µM*,13%,i,-5
O=C(O)c1ccc2c(c1)ncn2C1CCCC1,-11%,8,i,5%,i,21
Cc1ccc(Cn2cnc3ccccc32)cc1C,1%,2,21µM*,18%,8.2µM*,4
O=C(NCc1ccco1)C1CCCN(c2nnc(-n3cccc3)s2)C1 (stereo not given),22%,0,i,16%,i,7
O=C(COc1coc(CN2CCN(c3ccc(F)cc3)CC2)cc1=O)NC1CCCCC1,-1%,7,4.1µM*,8%,?,19
O=C(O)[C@@H]1CC(O)CN1C(=O)CCc1c[nH]c2ccccc12 (stereo not given in full),-3%,-6,i,4%,i,-8
NNC(=O)c1sccc1OCc1ccc(Cl)cc1,-32%,-1,i,-3%,i,-2
COc1cc(/C=C/C(=O)c2ccc(F)cc2)cc(OC)c1OC,18µM*,-7,?,?,i,0
Cc1ccc(Nc2c(-c3cc(Br)ccc3F)nc3cc(C)ccn23)cc1,·,·,i,·,i,·
Cc1ccc(C(=O)N/C(=C\c2ccc(-c3cccc([N+](=O)[O-])c3)o2)C(=O)NCCCN2CCOCC2)cc1,?,5,?,4%,?,-186*
COc1ccc(S(=O)(=O)N2CCCCCC2)cc1C(=O)NCc1cccs1,0%,22,8.2µM*,3%,i,2
Cc1cccc2cc(CN(Cc3nnnn3C3CCCCC3)C3CCCC3)c3nnnn3c12,0%,-3,21µM*,17%,?,-2
Cc1ccc(-c2[nH]nc(N)c2N=Nc2ccccc2C)cc1,?,-3,?,?,?,-2
CCc1ccc2oc(-c3ccc(OC)cc3)cc(=Nc3c(C)n(C)n(-c4ccccc4)c3=O)c2c1,-55%,-1,9.2µM*,?,?,-3
O=C(/C=C/c1ccc(Cl)cc1)c1cccnc1,?,-14,?,?,?,1
O=C(Nc1ccc2cn[nH]c2c1)c1c(Cl)cccc1Cl,-6%,-12,i,-5%,i,7
O=C1c2[nH]nc(-c3ccccc3O)c2C(c2cccc(Cl)c2)N1CC1CCCO1 (stereo not given),19%,-137*,?,26%,?,-191*
